Results from PubChem BioAssay (NCATS).
Inconclusive results are not listed. Calls of active or inactive are those of the source. Calls come from the whole dose curve; as a rule, active = well fitted inhibition curve with a large enough effect; inconclusive = small, poorly fitted or top-dose-only effect; inactive = flat fitted curve, though single readings scatter.

test: P-glycoprotein substrates identified in KB-8-5-11 adenocarcinoma cell line, qHTS therapeutic library screen (AID 1346987); details: KB-8-5-11 (P-gp overexpressing) viability, CellTiter-Glo, 72 h; series mostly up to 44.5 µM; activity change, negative = cytotoxicity: at the top concentration; note: nearly all actives have a fitted effect of over 65% in size
Method in brief: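 In this qHTS, P-gp-rich KB-8-5-11 cells received library compounds across a concentration range. Viability was quantified by luminescence after 72 h at 37 degree C.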
% is set by controls: 0 for no effect and ±100 for the full control effect; potency is the fitted concentration of half-maximal effect.

Compound | activity change, negative = cytotoxicity | outcome | Potency
CO[C@H]1/C=C/C=C/C=C/C[C@H](OC(=O)[C@@H](C)NC(=O)C2CCCCC2)[C@H](C)[C@@H](O)/C(C)=C/CCc2cc(O)cc(c2)NC(=O)C1 | -19.1% [at 17.3 µM] (inactive) | – | –
C[C@H](N)C(=O)N[C@@H](Cc1ccc(O)cc1)C(=O)N1CCC[C@H]1C(=O)NCC(=O)N[C@@H](CCCCN)C(=O)N[C@@H](Cc1ccccc1)C(N)=O | – | inactive [at 9.29 µM] | –
CC(C)N(CCCCOCC(=O)NS(C)(=O)=O)c1cnc(-c2ccccc2)c(-c2ccccc2)n1 | – | inactive | –
c1ccc(N2CCN(CCc3nn[nH]n3)CC2)cc1 | -6.1% (inactive) | – | –
CCC1C(=O)N(C)c2cnc(Nc3ccc(C(=O)NC4CCC(N5CCN(CC6CC6)CC5)CC4)cc3OC)nc2N1C(C)C (configuration not stated) | – | – | 291 nM (active)
Fc1ccc2nc(CCC#Cc3ccccn3)cn2c1 | -17.2% (inactive) | – | –
Cc1ccc(Cc2c(C)nc3nc(SCC(=O)NCCN4CCNCC4)nn3c2C)cc1 | 9.89% (inactive) | – | –
